# In PubChem BioAssay:
# Values joined by “and” are separate entries in the source; they are usually repeats but may differ in a detail not shown here. Identical values can stand only once. Active and inactive are the calls of the source.
# Legend:
# [1] = system: Plasmodium falciparum Sir2 (PF13_0152, Sir2A); assay: pfSir2 binders on small-molecule microarrays, primary screen, biochemical, small-molecule microarray, 635 nm fluorescence (AID 1098); details: small-molecule microarray binding, fluorescence 635 nm; higher = more signal;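 further: score merges spot fluorescence intensity with its signal-to-noise ratio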
# [2] = small-molecule microarray binders of probe aDKK1, primary screen, biochemical, biotinylated probe, 635/667 nm fluorescence (AID 1099); details: higher = more signal;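 further: score merges 667nm spot fluorescence with signal to noise across triplicate slides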
# [3] = small-molecule microarray binders of probe aCHRDL2, primary screen, biochemical, biotinylated probe, 635/667 nm fluorescence (AID 1100); details: higher = more signal
# [4] = splicing luciferase reporter signal modulators, primary screen, spliceosome inhibition project, cell-based, HEK293, splice +/- reporter (AID 1101); details: luminescence, 24 h, higher = more signal, called active from +8 up or from −8 down;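 further: HEK293 cells carrying a splicing-competent luciferase reporter gene; test concentration not given here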
# [5] = target: Fibroblast growth factor 10 (Homo sapiens) (UniProt O15520); assay: FGF10 binders on small-molecule microarrays, primary screen, biochemical, small-molecule microarray, 635 nm fluorescence (AID 1102); details: FGF10 binding, fluorescence 635 nm, higher = more signal
# [6] = system: glycogen synthase kinase-3 (GSK3A per assay name; protocol says GSK3B); assay: GSK3 binders on small-molecule microarrays, primary screen, biochemical, small-molecule microarray, 635 nm fluorescence, GSK3A (AID 1103); details: small-molecule microarray binding, fluorescence 635 nm; higher = more signal; further: the record names both GSK3A and GSK3B
# [7] = target: Epidermal growth factor receptor (Homo sapiens) (UniProt P00533); assay: EGFR binders on small-molecule microarrays, primary screen, biochemical, small-molecule microarray, 635 nm fluorescence (AID 1104); details: EGFR binding, higher = more signal;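 further: score merges 667 nm emission intensity with spot signal to noise over triplicate slides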
# [8] = target: Follistatin-related protein 3 (Homo sapiens) (UniProt O95633); assay: FSTL3 binders on small-molecule microarrays, primary screen, biochemical, small-molecule microarray, 635 nm fluorescence (AID 1105); details: FSTL3 binding, higher = more signal;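 further: score merges emission near 667 nm and signal to noise per printed spot across three slides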
# [9] = target: Dickkopf-related protein 1 (Homo sapiens) (UniProt O94907); assay: DKK1 binders on small-molecule microarrays, primary screen, biochemical, small-molecule microarray, 635 nm fluorescence scan (AID 1106); details: DKK1 binding, higher = more signal;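 further: score merges emission near 667 nm with signal to noise over three replicate slides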
# [10] = system: Inhibin beta A chain (activin A); assay: INHBA (activin A) binders on microarrays, primary screen, biochemical, small-molecule microarray, 635 nm fluorescence scan (AID 1107); details: small-molecule microarray binding, higher = more signal;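 further: mouse activin A protein probed at 4.33 µg/mL on printed slides; score merges bound-protein fluorescence near 667 nm with spot signal-to-noise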
# [11] = system: Human papillomavirus type 1a protein E7 (residues 44-93); assay: HPV1a E7 fragment binders on microarrays, primary screen, biochemical, small-molecule microarray, residues 44-93, 635 nm fluorescence (AID 1108); details: small-molecule microarray binding, fluorescence 635 nm; higher = more signal;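 further: E7 fragment applied at 1 µg/mL in TBST for 1 h at 4 C; score combines spot fluorescence with its signal to noise ratio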
# [12] = modulators of HCV replicon luciferase signal, primary screen, HCV replication inhibitor project, Huh7 cells, luciferase reporter (AID 1109); details: 48 h, higher = more signal;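 further: huh7 hepatoma cells harbouring a luciferase neomycin HCV replicon reporter; luciferase luminescence as measure of HCV replicon replication; test concentration not given here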
# [13] = target: Left-right determination factor 2 (Homo sapiens) (UniProt O00292); assay: LEFTY2 binders on small-molecule microarrays, primary screen, biochemical, small-molecule microarray, 635 nm fluorescence scan (AID 1110); details: LEFTY2 binding, higher = more signal
# [14] = target: Calmodulin-1 (Homo sapiens) (UniProt P0DP23); assay: CALM1 binders on microarrays, EGTA buffer, profiling panel, biochemical, small-molecule microarray, Cy5-labelled CALM1 (AID 1111); details: Cy5-CALM1 binding fluorescence, higher = more signal;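 further: labelled calmodulin applied in Tris saline Tween buffer holding calcium plus EGTA and DTT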
# [15] = target: Calmodulin-1 (Homo sapiens) (UniProt P0DP23); assay: calcium-bound CALM1 binders on microarrays, profiling panel, artefact control for SMM control-protein annotation, biochemical, small-molecule microarray, Cy5-labelled CALM1, plus calcium (AID 1112); details: Cy5-CALM1 binding fluorescence, higher = more signal;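 further: score merges spot fluorescence with signal to noise from triplicate slides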
# [16] = small-molecule microarray binders of probe aWnt5a, primary screen, biochemical, biotinylated probe, 635/667 nm fluorescence (AID 1113); details: higher = more signal;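 further: score merges 667 nm fluorescence intensity with signal-to-noise per printed feature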
# [17] = small-molecule microarray binders of probe aShh, primary screen, biochemical, biotinylated probe, 635/667 nm fluorescence (AID 1114); details: higher = more signal;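 further: probe is biotin-labelled aShh protein from a stem cell growth factor screen; measures binding of labelled protein to compounds printed on the slide; score merges feature fluorescence at 667 nm with signal-to-noise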
# [18] = small-molecule microarray binders of probe aNog, primary screen, biochemical, biotinylated probe, 635/667 nm fluorescence (AID 1115); details: higher = more signal;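 further: probe is biotinylated aNog protein used at 0.15 µg/mL for 1 h at 4 C; z-score combines 667 nm fluorescence of each spot with its signal to noise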
# [19] = target: Torsin-1A-interacting protein 1 (Homo sapiens) (UniProt Q5JTV8); assay: LAP1 binders from COS7 cell lysate, primary screen, small-molecule microarray, 635/667 nm fluorescence (AID 1116); details: COS7-hLAP1 lysate binding, 635 nm fluorescence, higher = more signal
# [20] = target: Alpha-bungarotoxin (Bungarus multicinctus) (UniProt P60615); assay: alpha-bungarotoxin binders on microarray, profiling panel, artefact control for SMM control protein annotation, biochemical, small-molecule microarray, Alexa647 label, 635/667 nm fluorescence (AID 1117); details: alpha-BTX-A647 binding fluorescence, higher = more signal
# Chain of Alpha-bungarotoxin (Bungarus multicinctus) (P60615 whole entry, looked up): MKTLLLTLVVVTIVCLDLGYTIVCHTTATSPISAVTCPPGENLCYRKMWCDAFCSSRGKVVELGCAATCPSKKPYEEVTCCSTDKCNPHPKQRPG
# Chain of Left-right determination factor 2 (Homo sapiens) (O00292 whole entry, looked up): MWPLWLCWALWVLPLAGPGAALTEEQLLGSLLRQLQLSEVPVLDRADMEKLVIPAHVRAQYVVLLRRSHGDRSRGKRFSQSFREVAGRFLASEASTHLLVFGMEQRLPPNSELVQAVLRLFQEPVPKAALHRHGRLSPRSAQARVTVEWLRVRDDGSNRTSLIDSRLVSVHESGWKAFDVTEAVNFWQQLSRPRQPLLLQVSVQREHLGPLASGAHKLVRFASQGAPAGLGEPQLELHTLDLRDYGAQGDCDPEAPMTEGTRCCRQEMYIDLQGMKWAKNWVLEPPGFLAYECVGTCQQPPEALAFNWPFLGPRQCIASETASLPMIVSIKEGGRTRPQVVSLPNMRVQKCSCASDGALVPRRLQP
# Chain of Epidermal growth factor receptor (Homo sapiens) (P00533 whole entry, looked up): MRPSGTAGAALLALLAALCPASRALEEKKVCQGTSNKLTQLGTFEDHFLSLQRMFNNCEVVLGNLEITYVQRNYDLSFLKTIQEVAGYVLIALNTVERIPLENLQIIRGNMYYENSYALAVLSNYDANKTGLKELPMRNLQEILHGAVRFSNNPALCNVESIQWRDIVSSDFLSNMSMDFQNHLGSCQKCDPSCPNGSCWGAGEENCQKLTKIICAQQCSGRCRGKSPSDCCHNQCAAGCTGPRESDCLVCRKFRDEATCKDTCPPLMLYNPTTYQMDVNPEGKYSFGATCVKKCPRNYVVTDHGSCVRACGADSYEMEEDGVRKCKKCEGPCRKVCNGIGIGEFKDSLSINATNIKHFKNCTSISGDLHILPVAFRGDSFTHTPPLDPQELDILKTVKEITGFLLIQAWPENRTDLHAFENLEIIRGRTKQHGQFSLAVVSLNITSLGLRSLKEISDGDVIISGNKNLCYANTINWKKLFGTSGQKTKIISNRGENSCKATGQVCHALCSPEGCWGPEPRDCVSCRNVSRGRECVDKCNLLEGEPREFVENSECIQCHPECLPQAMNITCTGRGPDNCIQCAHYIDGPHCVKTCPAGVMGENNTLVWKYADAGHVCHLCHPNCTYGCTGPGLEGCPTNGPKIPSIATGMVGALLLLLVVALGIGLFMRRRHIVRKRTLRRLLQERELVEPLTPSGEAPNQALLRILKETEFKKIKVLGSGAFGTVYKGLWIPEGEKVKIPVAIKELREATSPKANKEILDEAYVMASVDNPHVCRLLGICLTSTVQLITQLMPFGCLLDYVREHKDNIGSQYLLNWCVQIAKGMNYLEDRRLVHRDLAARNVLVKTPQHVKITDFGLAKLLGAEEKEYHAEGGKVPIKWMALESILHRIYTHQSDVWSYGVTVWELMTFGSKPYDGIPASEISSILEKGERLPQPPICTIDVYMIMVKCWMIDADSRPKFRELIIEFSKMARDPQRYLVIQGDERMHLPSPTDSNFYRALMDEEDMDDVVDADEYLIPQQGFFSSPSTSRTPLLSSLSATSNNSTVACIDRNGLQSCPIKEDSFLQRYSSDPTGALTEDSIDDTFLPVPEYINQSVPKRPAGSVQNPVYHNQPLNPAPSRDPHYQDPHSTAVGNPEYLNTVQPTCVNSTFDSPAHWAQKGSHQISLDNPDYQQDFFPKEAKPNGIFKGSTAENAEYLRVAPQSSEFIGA
# Chain of Dickkopf-related protein 1 (Homo sapiens) (O94907 whole entry, looked up): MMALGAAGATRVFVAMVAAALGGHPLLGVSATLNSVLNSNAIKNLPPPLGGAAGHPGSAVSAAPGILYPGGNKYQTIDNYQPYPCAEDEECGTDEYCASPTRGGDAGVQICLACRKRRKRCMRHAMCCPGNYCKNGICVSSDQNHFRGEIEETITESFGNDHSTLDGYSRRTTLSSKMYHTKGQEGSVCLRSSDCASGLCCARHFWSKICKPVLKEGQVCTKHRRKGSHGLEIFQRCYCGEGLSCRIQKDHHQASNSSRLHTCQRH
# Chain of Follistatin-related protein 3 (Homo sapiens) (O95633 whole entry, looked up): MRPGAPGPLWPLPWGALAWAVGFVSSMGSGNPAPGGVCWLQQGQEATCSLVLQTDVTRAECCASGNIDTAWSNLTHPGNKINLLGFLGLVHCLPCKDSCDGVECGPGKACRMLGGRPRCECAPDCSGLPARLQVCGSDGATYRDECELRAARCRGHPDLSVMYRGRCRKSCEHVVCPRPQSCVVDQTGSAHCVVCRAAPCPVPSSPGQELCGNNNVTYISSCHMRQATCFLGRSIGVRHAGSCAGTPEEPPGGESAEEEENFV
# Chain of Fibroblast growth factor 10 (Homo sapiens) (O15520 whole entry, looked up): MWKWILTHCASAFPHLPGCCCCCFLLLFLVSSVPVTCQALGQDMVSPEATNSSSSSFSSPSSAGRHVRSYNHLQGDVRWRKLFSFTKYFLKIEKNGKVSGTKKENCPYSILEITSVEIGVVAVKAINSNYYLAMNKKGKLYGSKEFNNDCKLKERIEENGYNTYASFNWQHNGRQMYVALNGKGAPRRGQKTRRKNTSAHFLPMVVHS
# Chain of Torsin-1A-interacting protein 1 (Homo sapiens) (Q5JTV8 whole entry, looked up): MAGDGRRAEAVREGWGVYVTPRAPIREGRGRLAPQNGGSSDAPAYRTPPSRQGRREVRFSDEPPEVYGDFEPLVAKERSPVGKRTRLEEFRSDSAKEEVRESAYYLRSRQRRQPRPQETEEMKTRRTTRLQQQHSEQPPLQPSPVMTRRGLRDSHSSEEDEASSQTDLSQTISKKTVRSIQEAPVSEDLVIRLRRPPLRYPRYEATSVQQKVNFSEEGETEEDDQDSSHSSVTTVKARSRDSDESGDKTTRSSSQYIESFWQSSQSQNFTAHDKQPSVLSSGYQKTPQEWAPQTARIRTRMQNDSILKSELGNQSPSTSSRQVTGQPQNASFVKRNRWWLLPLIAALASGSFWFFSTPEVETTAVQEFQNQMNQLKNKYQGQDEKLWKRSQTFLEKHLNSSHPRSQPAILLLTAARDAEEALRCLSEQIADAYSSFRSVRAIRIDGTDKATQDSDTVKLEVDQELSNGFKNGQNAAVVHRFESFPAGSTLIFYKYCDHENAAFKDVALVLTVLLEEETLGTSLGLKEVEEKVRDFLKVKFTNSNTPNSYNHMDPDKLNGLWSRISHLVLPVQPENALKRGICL
SMILES,composite z-score [1],composite z-score [2],composite z-score [3],z-score [4],composite z-score [5],composite z-score [6],composite z-score [7],composite z-score [8],composite z-score [9],composite z-score [10],composite z-score [11],z-score [12],composite z-score [13],composite z-score [14],composite z-score [15],composite z-score [16],composite z-score [17],composite z-score [18],composite z-score [19],composite z-score [20]
C=CCN(CCCCC)C(=O)C(c1cccs1)N(C(=O)/C=C\C(=O)O)c1c(Cl)cccc1CO (stereo not given),1.04 and 0.231,-0.0127 and -0.47,1.15 and 0.975,0.105 (inactive) and 1.15 (inactive),-0.85 and -2.15,-0.612 and -1.36,-2.28 and -1.78,-2.13 and -1.29,-3.02 and -1.77,-2.25 and -3.37,-0.961 and -1.88,-0.651 and -0.698,-3.1 and -0.775,-0.332 and -1.06,0.782 and -0.54,-0.228 and -0.348,-0.138 and -0.291,0.509 and -0.369,2.83 and -1.08,-2.56 and -0.725
CC(CO)N1C(=O)[C@@H]2C3C(=O)OCCC=C[C@H]3OC23C=CCN(Cn2nnc4ccccc42)C(=O)[C@@H]13 (stereo not given in full),1.07 and 1.47,-0.26 and -0.125,0.683 and 0.303,-0.0985 (inactive) and 0.148 (inactive),-0.914 and 0.715,-1.38 and -0.212,-1.56 and -0.105,-1.68 and -0.219,-2.03 and -0.18,-0.785 and 0.234,-0.394 and 0.27,-1.03 and 0.0704,-0.985 and -0.403,-0.184 and -0.298,0.73 and -0.573,-0.25 and 0.0431,-0.474 and 0.0062,-0.0103 and -0.142,-0.393 and 0.0141,-0.652 and -0.332
C=CCN(C(=O)C(c1cccs1)N(CCOCCO)C(=O)/C=C\C(=O)O)c1ccc(OC)cc1 (stereo not given),-1.53 and -0.0146,-0.626 and -0.357,-0.183 and 0.97,-1.88 (inactive) and -1.58 (inactive),-0.934 and -0.942,-0.903 and -0.645,-0.254 and -1.5,-0.603 and -1.07,-0.151 and -2.76,-0.539 and -0.186,-2.11 and -1.15,1.49 and 0.42,0.0612 and -1.47,-0.328 and -1.13,-0.0309 and 0.36,-0.214 and -0.232,-0.291 and -0.138,-0.636 and 0.146,-0.618 and -0.178,-0.744 and -2.86
CC(C)=CCCC(C)=CCON=C1C[C@@H](O)[C@@H](O)[C@@H]2[C@@H]3C(=O)N([C@@H](C)c4ccccc4)C(=O)[C@@H]3CC[C@H]12,0.948,-0.238,-0.213,-1.19 (inactive),0.739,0.692,0.525,0.718,0.645,1.15,0.893,-0.745,0.773,-0.282,-0.782,-0.0644,0.265,-0.44,0.166,0.417
CCOC(=O)[C@H](Cc1ccccc1)NC(=O)CCC1CC(OC(=O)NCc2cccc3ccccc23)CC2(CCCC(COC(=O)NCCCN3CCCC3=O)O2)O1 (stereo not given in full),0.513,-0.104,-0.517,-1.09 (inactive),0.447,0.901,0.405,0.804,0.866,-0.0698,1.28,-0.963,0.752,0.394,-0.267,-0.2,-0.279,-0.17,0.403,0.552
C=CC[C@@H](O)c1ccc(O)c(F)c1,0.358 and 0.514,-0.388 and -0.293,0.92 and 0.751,-0.55 (inactive) and -1.23 (inactive),-1.38 and -0.756,-1.43 and -0.85,-1.81 and -1.65,-2.63 and -1.02,-1.95 and -0.898,-2.07 and -0.334,-0.612 and -0.685,-0.947 and 0.848,-2.46 and -1.47,-0.75 and -1.41,0.0576 and -0.0804,-0.0399 and -0.278,-0.332 and -0.124,-0.116 and -0.62,-0.635 and -0.47,-1.9 and -2.33
C=CCN(Cc1ccccc1)C(=O)C1N(CCCCCCO)C(=O)C2C(C(=O)O)C3C=CC21O3 (stereo not given),0.751 and 0.912,-0.0659 and -0.197,0.991 and 0.926,-0.679 (inactive) and -1.35 (inactive),-1.02 and -2.08,-0.973 and -1.08,-1.7 and -1.71,-1.49 and -1.67,-1.79 and -4,-1.29 and -2.29,-0.352 and -1.02,0.0022 and 0.118,-2.37 and -4.16,-0.326 and -0.505,0.498 and 0.722,-0.219 and -0.332,-0.0709 and -0.0035,-0.0211 and -0.316,0.193 and 0.0816,-1.13 and -1.12
CO[C@@H]1COC(=O)CC=C[C@H](C)COC(=O)[C@H](C)NC(=O)CC=C[C@H]1C,0.237,-0.525,-0.774,-0.401 (inactive),0.754,0.736,0.715,0.829,0.951,0.249,-0.103,-0.394,0.663,-0.76,-0.754,-0.13,0.178,-0.118,0.542,-0.711
C=C[C@H](OC)[C@@H](O)c1ccc(OCCO)cc1,0.972 and 1.8,-0.458 and -0.428,0.915 and 0.789,-0.957 (inactive) and -0.233 (inactive),-1.07 and -0.623,-1.69 and -0.885,-2.13 and -1.16,-1.95 and -1.72,-1.55 and -0.654,-0.731 and -1.25,-1.76 and -0.748,-0.142 and 1.09,-1.51 and -1.36,-1.51 and -0.219,-0.045 and -0.319,-0.262 and -0.213,-0.276 and -0.221,-0.674 and -0.402,0.376 and -0.199,-1.55 and -1.04
Cc1cc2c(nc1C)CCCN2CC(O)CN1CCCc2nc(-c3ccc(Br)cc3)ccc21 (stereo not given),1.16 and 0.822,0.116 and 1.46,0.334 and 0.608,-0.605 (inactive) and -0.58 (inactive),1.21 and 1.31,1.29 and 1.14,0.852 and 1.05,1.43 and 1.25,1.06 and 1.08,1.33 and 1.31,1.32 and 1.19,-1.3 and -2.09,0.917 and 0.75,0.645 and 1.01,-0.0329 and 0.151,0.361 and 0.499,0.641 and 1.58,0.676 and 1.1,0.126 and 1.1,1.92 and 2.78
C[N+](C)(C)CCCCNC(=O)[C@H]1C[C@H]2C(=O)N[C@@H](CCCC[N+](C)(C)C)C(=O)N2[C@H]1c1ccc(O)cc1,1.3 and 1.94,-0.237 and -0.18,-0.904 and -0.983,0.411 (inactive) and -1.57 (inactive),1.56 and 1.47,1.31 and 0.668,1.16 and 0.868,1.44 and 1.34,2.03 and 1.92,1.02 and 0.383,1.29 and 0.0427,-0.999 and 0.723,1.41 and 1.47,-0.0061 and -1.63,-0.426 and -1.34,-0.0685 and -0.0643,-0.0011 and -0.0709,0.0416 and -0.7,0.699 and 0.0645,0.0509 and -0.801
